We go through 72 compounds from ChEMBL document CHEMBL4513216, “Probing the Open Global Health Chemical Diversity Library for Multistage-Active Starting Points for Next-Generation Antimalarials” (ACS Infect Dis, 2020).

The whole screen tested about 69,000 compounds, of which about 8,600 (12%) showed an effect of 50% or more. Shown is part of a subset that was picked to be rich in strong results.

In this experiment the test system is Plasmodium berghei. Briefly: Screen against P. berghei liver stage (PbLuc), transformed with Luciferase, at 10uM. It counts as functional, HepG2. The settings on record: tested at 10 uM.
`CN(Cc1cnn(C)c1)C(=O)NC1CCN(c2ncccn2)CC1`: the INHIBITION is on record as 3.04%. `CN1CC(=O)N(c2ccsc2)CC12CCN(C(=O)c1ccccc1)C2` (configuration not stated): the INHIBITION was 45.5%. As to `c1ccc(O[C@@H]2CC[C@H]3[C@H]2OCCN3CC2CCOCC2)nc1`, the INHIBITION is on record as 56.1%. Then `CCN1C(=O)C2(CCOCC2)c2cc(NC(=O)COC)ccc21`, with -19.8%.

Consider `O=C(C1CCOC1)N1CCC2(CCN(Cc3nccs3)C2)CC1` (configuration not stated), for which the INHIBITION was found to be 46.2%. On to `Cc1oncc1C(=O)N[C@@H]1CN(Cc2ccoc2)C[C@@H]2CCCO[C@@H]21`, for which the INHIBITION is reported as 43%. In the case of `Cc1nc2c(c(=O)[nH]1)CCN(C(=O)c1cccc3nccnc13)C2` it was 46%; in that of `c1cc(C2CCCN2CC2CCCCC2)n[nH]1` (configuration not stated), -12.3%. `OC(COCc1cccs1)CSc1nnc2ccccn12` (configuration not stated): the INHIBITION is reported as 56.5%.

Turning to `COCc1ccccc1CNC(=O)CN1CCCC1c1noc(C)n1` (configuration not stated), the INHIBITION was found to be -1.05%. Turning to `Cc1cnn(CCNCC(O)COc2ccc(F)cc2)c1` (configuration not stated), the INHIBITION stood at 54.4%. Regarding `COc1ccc(CN2CCc3c(CNC(=O)CC#N)nn(C)c3C2)cc1`, the INHIBITION is given as 29.8%.

As to `Cc1ccc(N2CC[C@@H]3CN(Cc4cccc(C)n4)C[C@@H]3C2)nn1`, the INHIBITION is listed as -2.41%. As for `Cc1c(Cl)cccc1S(=O)(=O)N1C[C@H]2CC[C@@H](C1)N(C)C2=O`, the INHIBITION is on record as 0.546%.

For `COc1cccc(C(=O)NCC(c2cccn2C)N2CCCC2)c1OC` (configuration not stated), the INHIBITION was determined as 75.6%.

Consider `CC(C)n1ccc(CN2CCOC(CNc3cccnn3)C2)n1` (configuration not stated), for which the INHIBITION is on record as -31.5%. In the case of `O=C(c1cscn1)N1CCC2(CCN(Cc3nccs3)CC2)CC1` it was 35.7%; in that of `COCCN1C[C@@H](c2ccccc2)[C@@]2(CCN(CC(=O)N(C)C)C2=O)C1`, -4.82%; in that of `Cc1ncoc1C(=O)N1CCn2c(COc3cccnc3)cnc2C1C` (configuration not stated), 5.67%. With `Cn1cc(CNC2CCOCC2)c(-c2cc3ccccc3o2)n1`, the INHIBITION was 39.6%. Turning to `Cc1cncc(C(=O)N2CC[C@@]3(C[C@H](NS(C)(=O)=O)CCO3)C2)c1`, the INHIBITION came to 54.4%.

`CCn1ncc(CN2CCN(C(=O)Cn3cc(Br)c(C)n3)CC2)c1C`: the INHIBITION is recorded as 34%. In the case of `Cc1nc(N)cc(C2(C)CCCNC2)n1` (configuration not stated) it was 32.8%; in that of `CCCC(=O)N1CCCC(C(=O)c2cnn(-c3ccc(F)cc3)c2N)C1` (configuration not stated), 17.35%; in that of `CCN1CCCCC1C(=O)N1CCN(C(=O)OC)CC1` (configuration not stated), 29.9%. As to `Cc1c(Br)cccc1C(=O)NCC1CCCNC1` (configuration not stated), the INHIBITION is listed as 42.3%.

In the case of `CC(C)NC(=O)N1CC(=O)c2sc(Nc3ccc(C#N)cc3)nc2C1`, the INHIBITION is reported as 61.9%.

On to `Cc1ccc(C(=O)N2CCc3nc4c(C)csc4c(=O)n3CC2)cn1`, for which the INHIBITION is on record as 57.5%. For the compound `Cc1c(Cl)cccc1NC(=O)c1nc[nH]n1`, the INHIBITION is on record as -1.16%. Take `O=C(Cc1cn2ccccc2n1)N1CCCC(n2cccn2)C1` (configuration not stated): the INHIBITION is on record as 21.5%. As to `N#Cc1ccccc1C(=O)NCCC1CN(Cc2ccco2)CCO1` (configuration not stated), the INHIBITION amounted to 23.3%.

As for `Cn1cc(NC(=O)Nc2ccc3c(c2)OCO3)cn1`, the INHIBITION is given as 24%. Then `Cn1ncc(C(=O)O)c1C(=O)Nc1nc2ccc(Br)cc2s1`, with 6.27%. As for `COc1cccc2ccn(CC(=O)NCCC(C)C)c12`, the INHIBITION worked out at 9.04%. Consider `Cc1ncccc1C(=O)N1CCC2(CCc3ccccc3C(=O)N2)C1` (configuration not stated), for which the INHIBITION was 13.79%.

Regarding `CCOc1cccc(C(=O)N2C[C@@H]3CC[C@H]2CN(C(=O)C2CCC2)C3)c1`, the INHIBITION is given as 27.6%. With `Cc1nc(CN2CCCC2c2noc(C3CC3)n2)oc1C` (configuration not stated), the INHIBITION is 49.35%. For `CC(C)OCc1ncn2c1CN(Cc1cccs1)CCC2`, the INHIBITION came out at 15.9%. In the case of `CCc1nnc(CNC(=O)CCC2CCCN(C)C2)s1` (configuration not stated) it was -57.5%. Then `CCC(=O)NCCCn1c(-c2cccnc2C)cc2cccnc21`, with 10.9%. Regarding `CN1CCN(Cc2ccccc2CNC(=O)c2cc(Cl)ccc2F)CC1`, the INHIBITION is recorded as 63.3%. Consider `Cc1cc(C(=O)N2CCc3nnc(N)cc3C2)c(C)n1-c1ccccc1`, for which the INHIBITION is on record as 89.3%.

For the compound `CC(NC(=O)NCC(F)(F)F)c1nncn1C` (configuration not stated), the INHIBITION is 11.5%. As for `Cc1ccccc1C1(C(=O)NCCN(C(C)C)C(C)C)CCOCC1`, the INHIBITION stood at -52.66%. In the case of `CCc1nccn1CC(=O)Nc1cccc(C(=O)OC)c1` it was -10.9%; in that of `CCCC(O)CN1CC(C)(C)CN(C(=O)c2ccc(SC)cc2)CC1=O` (configuration not stated), 43.4%; in that of `Cc1cc(NC(=O)N(C)CCN2CCN(c3ccccc3)CC2)on1`, 35.5%.

As for `CCCNC(=O)c1ccc2c(c1)C(=O)N(CC(C)C)C2=O`, the INHIBITION is on record as 31.8%. With `CCOc1ncccc1NC(=O)NC1CCN(c2ncccn2)CC1`, the INHIBITION was -19.9%.

With `COC(=O)C(C)(C)NC(=O)C1CC(=O)N(C2CC2)C1` (configuration not stated), the INHIBITION is given as 84.1%. In the case of `O=C1CSC(c2ccsc2)c2c(n(C3CCCC3)[nH]c2=O)N1` (configuration not stated), the INHIBITION is reported as 63.3%. Regarding `CC(C)CNC(=O)c1ccc2c(c1)nc1n2CCN(Cc2ccco2)C1`, the INHIBITION was determined as 18.4%.

As to `O=C1C(Sc2nnnn2C2CC2)CCN1c1ccccc1Cl` (configuration not stated), the INHIBITION is recorded as 11.4%. Consider `Cc1ccc(NC2CCN(C(=O)c3ccnc(N(C)C)c3)CC2)nn1`, for which the INHIBITION worked out at -115%. For the compound `CCCc1nc(C(=O)NC(COC)c2ccnn2C)cs1` (configuration not stated), the INHIBITION turned out to be 16.3%. In the case of `O=C(c1ccccc1)N1CCS(=O)(=O)[C@@H]2CCNCC[C@@H]21` it was 38.2%; in that of `CCc1cccc(N2CCC(NC(=O)c3ccoc3C)CC2)c1`, 70.8%. With `CC(C)c1ncncc1C(=O)N1CCN(Cc2cccnc2)CC1`, the INHIBITION was determined as 31.9%. For `CCC1CCCN(C(=O)Cc2csc(-c3ncccn3)n2)C1` (configuration not stated), the INHIBITION is 14.7%. Consider `CCCc1ccc(C(=O)N2CCc3c(nc(N(C)C)[nH]c3=O)C2)cc1`, for which the INHIBITION was 23.3%. As to `CS(=O)(=O)N1CCC2(CC1)COC(COc1cccnc1)C2` (configuration not stated), the INHIBITION was -52.3%. Then `CO[C@H]1CN(Cc2ccc(F)c(F)c2)C[C@@]12CCCO2`, with 35.2%; and `O=C([C@@H]1C[C@H]2[C@H](CCN2Cc2nccs2)O1)N1CCOCC1`, with -1.53%. Then `CN(C)CC(=O)N1CCC2(CC1)CN(c1ccsc1)C(=O)CO2`, with 47.2%; and `COc1ccc(C(=O)CN(C2=NCCCCC2)c2ccccc2)cc1`, with 20.1%; and `COc1cccc(C2c3c(n[nH]c3C)N=C3COC(=O)C32)c1O` (configuration not stated), with 48%. Turning to `c1nc(N2CCCC(Cn3cncn3)C2)c2sccc2n1` (configuration not stated), the INHIBITION came to 85.4%. In the case of `CC(=O)N1CCC(NC(=O)c2ccccc2-n2cnnn2)CC1`, the INHIBITION is listed as 35.9%. With `Cc1ccc(CN2CCc3[nH]nc(C(=O)N4CCNC(=O)C4)c3C2)s1`, the INHIBITION is 18.7%. `Cc1nc(CN2C[C@@H]3CN(C(=O)C4(C#N)CC4)C[C@@H]3C2=O)cs1`: the INHIBITION turned out to be -20.2%. `OCCn1nccc1C1CCN(CCOc2ccccc2F)CC1`: the INHIBITION is given as 27.8%. As to `c1ccc2sc(N3CCCC4(CCOC4)C3)nc2c1` (configuration not stated), the INHIBITION is reported as -50.5%.
